The values that follow come from PubChem BioAssay AID743402 (Broad Institute, 2014).

Screen size: about 1,200 compounds; about 140 (12%) were called active.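 How the source made its calls: active means fitted curve falls past -35% activity change at a dose under twice the top valid dose, in every replicate test; inconclusive means replicate tests disagree on the call; inactive means the rest, including activity in the opposite direction.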 These entries were drawn from the full list.

The nature of the assay: CFTR-F508del correctors, dose response, FRT cells, YFP quenching, cherry-pick (AID 743402).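 Further: compounds act as correctors raising surface CFTR-F508del before acute activation.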 Conditions: FRT CFTR-F508del YFP iodide quenching, 24 h, channel opened with forskolin and a potentiator; series mostly up to 26 µM.
Turning to `O=C1c2ccccc2C(=O)c2c1cccc2N(CCO)CCO`, the activity change, negative = more quenching (active) entry is “inactive”.
Regarding `COc1ccc(S(=O)(=O)NCc2ccccn2)cc1NC(=O)c1ccccc1F`, the activity change, negative = more quenching (active) result is “inactive”.
In the case of `COc1cccc(N2CCN(C(=O)c3ccc(CS(=O)c4ccc(C)cc4)o3)CC2)c1` (stereo not drawn) it was “inactive”; in that of `O=C(NCCOc1ccccc1)c1cc([N+](=O)[O-])ccc1N1CCOCC1`, “inactive”.
Then `COc1ccc(OC)c(-c2cnc(OC(C)(C)C)nc2OC(C)(C)C)c1`, with “inactive”; and `COc1ccc([C@H]2CC(=O)C=C(c3c(OC)cccc3OC)C2)cc1`, with “inactive”.
With `CC(C)C[C@H]1CN([C@@H](CC(C)C)CN2CCC[C@@H]2CN2C(=S)NC[C@@H]2Cc2ccc(O)cc2)C(=S)N1CCc1ccccc1`, the activity change, negative = more quenching (active) entry was “inactive”.
Regarding `CCOC(=O)c1c(C)[nH]c(C(=O)N/N=C\c2ccccc2O)c1C`, the activity change, negative = more quenching (active) entry was “inactive”.
Turning to `N#CC1=C(N)Oc2cc(N)ccc2C1c1cccc(F)c1` (stereo not drawn), the activity change, negative = more quenching (active) result was “inactive”.
In the case of `COc1ccccc1C#Cc1ccc2c(c1)O[C@@H](CN(C)Cc1cccnc1)[C@H](C)CN([C@H](C)CO)S2(=O)=O` it was “inactive”; in that of `COc1ccc([C@H]2C[C@H](O)[C@@H](n3cc(-c4ccc(F)cc4)nn3)CN2Cc2cccs2)cc1`, “inactive”.
In the case of `COc1cc(C(=O)Nc2ccccc2C(=O)Nc2ccccn2)cc(OC)c1OC` it was “inactive”; in that of `COc1cccc(S(=O)(=O)N(C)C[C@@H]2Oc3cc(C4=CCCC4)ccc3S(=O)(=O)N([C@H](C)CO)C[C@H]2C)c1`, “inactive”.
For the molecule `COc1cc(/C=C(\C#N)c2nc3ccccc3[nH]2)cc(OC)c1O`, the activity change, negative = more quenching (active) result was “inactive”.
On to `CCCCNC(=O)CSc1nc2ccc(C)cc2[nH]1`, for which the activity change, negative = more quenching (active) entry was “inactive”.
Then `O=C(NCCN1C(=O)S/C(=C\c2ccc(OC(F)F)cc2)C1=O)c1cnccn1`, with “inactive”; and `CC(=O)Nc1cccc(-c2ccnc3c2CC(C)(C(=O)Nc2ccc4c(c2)OCO4)O3)c1` (stereo not drawn), with “inactive”; and `O=C(NN=C1CCCC1)c1[nH]c2ccc(Cl)cc2c1-c1ccccc1`, with “inactive”.
As for `COc1cc(OC)c2c(-c3cccc(-c4sccc4C(C)=O)c3)cc(=O)oc2c1`, the activity change, negative = more quenching (active) entry is “inactive”.
As to `CC(C)Oc1ncnc2c1[nH]c1ccccc12`, the activity change, negative = more quenching (active) entry was “inactive”.
In the case of `O=c1[nH]c(/C=C/c2ccccc2F)nc2ccccc12` it was “inactive”; in that of `Cc1cccc(N2CCN(C(=O)c3ccc4[nH]c(C)c(C)c4c3)CC2)c1C`, “inactive”.
In the case of `O=C1C=CCC(/C=C/c2ccccc2)O1` (stereo not drawn) it was “inactive”; in that of `COc1ccc2c3c([nH]c2c1)[C@@H](CO)N(C(=O)C1CCOCC1)CC31CCN(Cc2cccc(F)c2)CC1`, “inactive”; in that of `CN(Cc1ccccc1)S(=O)(=O)c1ccc(NC(=S)NC(=O)C2CCCC2)cc1`, “inactive”.
On to `COc1ccc(NC(=O)c2nc(C)c(C3(C)CC(c4cccnc4)=NO3)s2)cc1` (stereo not drawn), for which the activity change, negative = more quenching (active) result is “inactive”.
In the case of `COc1ccc(C(=O)OCC(=O)N2C(C)CCCC2C)cc1S(=O)(=O)N1CCOCC1` (stereo not drawn) it was “inactive”.
Turning to `Cc1ccc(/C=N/NC(=O)c2ccc3ccccc3c2)s1`, the activity change, negative = more quenching (active) entry is “inactive”.
For `COc1ccc(C2=Nn3c(nnc3-c3ccccc3F)SC2)cc1OC1CCOC1` (stereo not drawn), the activity change, negative = more quenching (active) result is “inactive”.
In the case of `O=C(N/N=C/c1c(O)ccc2ccccc12)c1ccc(CO)nc1` it was “inactive”; in that of `C[C@H](CO)N1C[C@H](C)[C@@H](CN(C)Cc2ccc(Cl)c(Cl)c2)Oc2ccc(NC(=O)Nc3ccc(C(F)(F)F)cc3)cc2CC1=O`, “inactive”; in that of `Cc1cc(NCc2ccccn2)n2nc(C)c(-c3ccccc3)c2n1`, “inactive”.
Take `COc1ccc(OC)c(/C(C)=N\NC(=O)c2cc3cc(Cl)ccc3n2C)c1`: the activity change, negative = more quenching (active) entry was “inactive”.
Then `COc1ccc(CCNc2c3ccccc3nc3ccccc23)cc1OC`, with “inactive”; and `CCOC(=O)c1sc(Nc2nc(C)cc(C)n2)nc1C`, with “inactive”; and `COc1ccc(C)cc1Nc1c2c(nc3ccccc13)CCC2`, with “inactive”.
Then `O=S(=O)(Cc1ccc(Cl)cc1Cl)c1ccc(Cl)cc1`, with “inactive”; and `Cc1onc(-c2ccccc2Cl)c1C(=O)N1CCN(c2cccc(Cl)c2)CC1`, with “inactive”; and `CCN(Cc1ccccc1)c1ccc(/C=N/N=C(N)N)cc1`, with “inactive”.
Turning to `Cc1nn2cc(-c3cccc(Cl)c3)cnc2c1Br`, the activity change, negative = more quenching (active) entry is “inactive”.
For the molecule `N#C[C@H]1[C@H](c2ccc(C3=CCCCC3)cc2)[C@@H](CO)N1C(=O)NC1CCCCC1`, the activity change, negative = more quenching (active) result was “inactive”.
Turning to `CCc1ccc(OCc2n[nH]c(=S)n2C(C)CCCC(C)C)cc1` (stereo not drawn), the activity change, negative = more quenching (active) entry was “inactive”.
In the case of `CCOc1ccc2[nH]c(C(=O)N/N=C/c3ccc(OC)cc3)cc2c1` it was “inactive”; in that of `O=C(N/N=C/c1cccs1)c1cc(C2CC2)nc2ccccc12`, “inactive”; in that of `C/C(=N\NC(=O)c1cc(-c2cccs2)nc2ccccc12)c1ccccn1`, “inactive”.
In the case of `CCOC(=O)c1cc2c(=Cc3ccc(N(C)C)cc3)c3ccccc3n2[n+]1C`, the activity change, negative = more quenching (active) entry was “inactive”.
In the case of `O=C1c2ccccc2C(=O)c2c1cccc2N1CCCC1` it was “inactive”; in that of `Cc1ccc(S(=O)(=O)N2CCCCC2CCNC(=O)C(=O)NCc2ccccc2)cc1` (stereo not drawn), “inactive”.
In the case of `COc1ccc(NC(=O)Nc2ccc3c(c2)C(=O)N([C@H](C)CO)C[C@@H](C)[C@H](CN(C)Cc2ccc(C(F)(F)F)cc2)OCCCC[C@H](C)O3)cc1` it was “inactive”; in that of `COc1ccc(COc2cc(-c3cccc(OC)c3)nc3ccc(NC(=O)c4ccc(OC)cc4)cc23)cc1`, “inactive”; in that of `CCCCN1C(=O)CC(C(=O)OCC)=C1C`, “inactive”.
For the molecule `CC1(C(=O)NCc2cccs2)Cc2c(-c3ccc4c(c3)OCO4)ccnc2O1` (stereo not drawn), the activity change, negative = more quenching (active) result was “inactive”.
Then `CC1=NN(c2ccccc2)C(=O)C1N=Nc1cccc(O)c1` (stereo not drawn), with “inactive”; and `O=C1CC(c2ccccc2)CC2=C1C=Nc1ccccc1N2` (stereo not drawn), with “inactive”; and `CCc1c(C)nc2ncnn2c1NCCc1ccc(OC)cc1`, with “inactive”.
For the molecule `COc1ccc(CCNc2ncnc3c2oc2ccccc23)cc1OC`, the activity change, negative = more quenching (active) result was “inactive”.
Then `O=C1CN(S(=O)(=O)Cc2ccccc2)C[C@@H]2[C@@H](c3ccc(C#Cc4cccc(F)c4)cc3)[C@H](CO)N12`, with “inactive”; and `Cc1ccc2nc(-c3ccc4c(c3)OCCO4)cn2c1`, with “inactive”.
In the case of `CCCCNC(=O)C(=O)Nc1ccc2c(c1)N(S(=O)(=O)c1cccs1)CCC2` it was “inactive”; in that of `COc1cccc(/C=N/NC(=O)C(=O)Nc2ccccc2OC(F)(F)C(F)F)c1O`, “inactive”.
Then `Cc1ccc(-c2nn(-c3ccccc3)cc2C(=O)N2CCN(c3ccccn3)CC2)cc1`, with “inactive”; and `COc1ccc(S(=O)(=O)N(C(=O)C(C)C)c2ccc3oc(=O)sc3c2)cc1`, with “inactive”.
For `COc1nc(-c2ccccc2)cc(-c2ccc3c(c2)OCO3)c1C#N`, the activity change, negative = more quenching (active) result was “inactive”.
